The supplement of paper PMC8877412
Where a name gives a salt, the structure may show the parent alone. ± gives the uncertainty stated by the source.

The compounds below were run on NCC-PMP1-C1 (assay: cell viability relative to DMSO control; higher = less growth inhibition). Settings: 10 µM; 72 h.
Experimental: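 NCC-PMP1-C1 pseudomyxoma peritonei cells were seeded in 384-well plates coated with Matrigel and MEF (1e4 cells). Viability was read after 72 h by CCK-8 and expressed as % of the DMSO control, mean ± SD of duplicates.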

SMILES | cell viability [%]
Nc1cc(C(Cl)=C(Cl)Cl)c(S(N)(=O)=O)cc1S(N)(=O)=O [Clorsulon] | 117 ± 9.7
N#CC1(c2ccc(NC(=O)c3cccnc3NCc3ccncc3)cc2)CCCC1 [Apatinib] | 77.6 ± 9.1
Nc1nc(Cl)nc2c1ncn2[C@H]1C[C@H](O)[C@@H](CO)O1 [Cladribine] | 97.8 ± 1.1
Nc1ccn([C@@H]2O[C@H](CO)[C@@H](O)[C@@H]2O)c(=O)n1 [Cytosine β-D-arabinofuranoside hydrochloride] | 74.2 ± 10
Cc1ccc(F)c(NC(=O)Nc2ccc(-c3cccc4[nH]nc(N)c34)cc2)c1 [Linifanib (ABT-869)] | 45.2 ± 6.3
Clc1ccc(C(c2ccccc2Cl)C(Cl)Cl)cc1 (stereo not given) [Mitotane] | 106.8 ± 1
CN1CCN(c2ccc(C(=O)Nc3n[nH]c4ccc(Cc5cc(F)cc(F)c5)cc34)c(NC3CCOCC3)c2)CC1 [Entrectinib (RXDX-101)] | -0.545 ± 0.059
COC(=O)c1ccc2c(C(=Nc3ccc(N(C)C(=O)CN4CCN(C)CC4)cc3)c3ccccc3)c(O)[nH]c2c1 [Nintedanib (BIBF 1120)] | 23.9 ± 1.6
C#Cc1cccc(Nc2ncnc3cc(OCCOC)c(OCCO)cc23)c1 | 49.1 ± 7.9
S=C(NCc1ccc2c(c1)OCO2)N1CCN(c2ncnc3c2oc2ccccc23)CC1 [Amuvatinib (MP-470)] | 176.1 ± 0.89
C=CC(=O)Nc1cc2c(Nc3ccc(F)c(Cl)c3)ncnc2cc1OCCCN1CCOCC1 [Canertinib(CI-1033)] | 92.8 ± 7.2
CC1=C(CC(=O)O)c2cc(F)ccc2/C1=C\c1ccc([S+](C)[O-])cc1 (stereo not given) [Sulindac] | 111 ± 29
CN1CCN(CCOc2cc(OC3CCOCC3)c3c(Nc4c(Cl)ccc5c4OCO5)ncnc3c2)CC1 [Saracatinib (AZD0530)] | 49.7 ± 2
C/C(=C\c1csc(C)n1)[C@@H]1C[C@@H]2O[C@]2(C)CCC[C@H](C)[C@H](O)[C@@H](C)C(=O)C(C)(C)[C@@H](O)CC(=O)N1 | 73.7 ± 4.9
S=c1[nH]cnc2nc[nH]c12 [Mercaptopurine (6-MP)] | -6.45
Cc1ccc(NC(=O)c2ccc(CN3CCN(C)CC3)cc2)cc1Nc1nccc(-c2cccnc2)n1 [Imatinib (STI571)] | 92.3 ± 6.7
COc1cc([C@@H]2c3cc4c(cc3[C@@H](O[C@@H]3O[C@@H]5CO[C@@H](c6cccs6)O[C@H]5[C@H](O)[C@H]3O)[C@H]3COC(=O)[C@H]23)OCO4)cc(OC)c1O [Teniposide] | 13.5 ± 1.5
C=C1c2cccc(O)c2C(O)=C2C(=O)[C@]3(O)C(O)=C(C(N)=O)C(=O)[C@@H](N(C)C)[C@@H]3[C@@H](O)[C@H]12 [Methacycline HCl] | 108.4 ± 0.2
CNC(=O)c1cc(Oc2ccc(NC(=O)Nc3ccc(Cl)c(C(F)(F)F)c3)cc2)ccn1 [Sorafenib Tosylate] | 148 ± 14
O=C(c1ccc(OCCN2CCCCC2)cc1)c1c(-c2ccc(O)cc2)sc2cc(O)ccc12 [Raloxifene HCl] | 92.9 ± 5.5

SMILES | cell viability [%]
COc1cc2nccc(Oc3ccc(NC(=O)Nc4cc(C)on4)c(Cl)c3)c2cc1OC [Tivozanib (AV-951)] | 60.7 ± 11
C#CCC(Cc1cnc2nc(N)nc(N)c2n1)c1ccc(C(=O)N[C@@H](CCC(=O)O)C(=O)O)cc1 (stereo not given in full) [Pralatrexate] | 104 ± 9.8
CCCCNc1ncc(-c2ccc(CN3CCOCC3)cn2)c(NC2CCC(O)CC2)n1 (stereo not given) | 43.4 ± 2
O=C(CCCCCCC(=O)Nc1ccccc1)NO [Vorinostat (SAHA, MK0683)] | 27.7 ± 2.2
CN(C)/N=N/c1[nH]cnc1C(N)=O [Dacarbazine] | 111.7 ± 1.1
CCCCC1C(=O)N(c2ccccc2)N(c2ccccc2)C1=O [Phenylbutazone] | 119 ± 5.4
CC[C@@H]1/C=C(\C)C[C@H](C)C[C@H](OC)[C@H]2O[C@@](O)(C(=O)C(=O)N3CCCC[C@H]3C(=O)O[C@H](/C(C)=C/[C@@H]3CC[C@H](Cl)[C@H](OC)C3)[C@H](C)[C@@H](O)CC1=O)[C@H](C)C[C@@H]2OC [Pimecrolimus] | 78.1 ± 5.1
CS(=O)(=O)CCNCc1ccc(-c2ccc3ncnc(Nc4ccc(OCc5cccc(F)c5)c(Cl)c4)c3c2)o1 [Lapatinib] | 50.4 ± 2.3
CC(=O)OCC(CCn1cnc2cnc(N)nc21)COC(C)=O [Famciclovir] | 94.3 ± 12
COc1cc(Nc2c(C#N)cnc3cc(OCCCN4CCN(C)CC4)c(OC)cc23)c(Cl)cc1Cl [Bosutinib (SKI-606)] | 52.4 ± 0.73
CC[C@]1(O)C[C@H]2CN(CCc3c([nH]c4ccccc34)[C@@](C(=O)OC)(c3cc4c(cc3OC)N(C=O)[C@H]3[C@@](O)(C(=O)OC)[C@H](OC(C)=O)[C@]5(CC)C=CCN6CC[C@]43[C@@H]65)C2)C1 [Vincristine] | 50.8 ± 0.53
Nc1cccc2c1C(=O)N(C1CCC(=O)NC1=O)C2=O (stereo not given) [Pomalidomide] | 99.2 ± 2.3
CC(C)C(=O)Nc1ccc([N+](=O)[O-])c(C(F)(F)F)c1 [Flutamide] | 74 ± 38
CC(=O)[C@]1(O)Cc2c(O)c3c(c(O)c2[C@@H](O[C@H]2C[C@H](N)[C@H](O)[C@H](C)O2)C1)C(=O)c1ccccc1C3=O [Idarubicin HCl] | 4.26 ± 0.73
Cc1cccc(N(C)C(=S)Oc2ccc3ccccc3c2)c1 [Tolnaftate] | 101 ± 19
O=NN(CCCl)C(=O)NC1CCCCC1 [Lomustine] | 105 ± 11
Cc1ccc(S(=O)(=O)Nc2nc3ccccc3nc2Nc2ccc3nsnc3c2)cc1 [XL147 analog] | 96.2 ± 9
CN(C)C/C=C/C(=O)Nc1cc2c(Nc3ccc(F)c(Cl)c3)ncnc2cc1O[C@H]1CCOC1 [Afatinib (BIBW2992)] | 12.4 ± 2.3
Cc1nc(Nc2ncc(C(=O)Nc3c(C)cccc3Cl)s2)cc(N2CCN(CCO)CC2)n1 [Dasatinib Monohydrate] | 41.1 ± 8.4
CCOC(=O)[C@H](CCc1ccccc1)N[C@H]1CS[C@H](c2cccs2)CN(CC(=O)O)C1=O [Temocapril HCl] | 84.76 ± 0.83
